Screening data deposited in PubChem by National Center for Advancing Translational Sciences (NCATS).
Only a selection was taken, and hits are over-represented in it overall.
Cycloheximide cs = counter-screen hit for Shiga toxin inhibitors, cycloheximide; cell reporter, cycloheximide protein synthesis inhibition counterscreen; max response, %; hit rate 12% among 300,000; AID 2314; in the data active = max response mostly above about 13%, no sharp cut-off; inactive = mostly below about 14%; note: read at 38.3 µM for the half of the compounds with a filed dose
LmPK inhibitor = blocks Leishmania mexicana pyruvate kinase activity. Potency, µM (doses to about 57.5 µM), usual class: inhibitors. hit rate 0.37% among 290,000. purified LmPK, Kinase-Glo ATP luminescence, 1 h. Q27686. AID 1721
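0.1 nM LmPK, 0.5 mM PEP, 0.1 mM ADP; 50 mM imidazole pH 7.2, 7 mM MgCl2, 50 mM KCl; 1 h RT. Kinase-Glo luminescence readout, normalized to no-enzyme (full inhibition) and uninhibited wells.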
FBPA Giardia inh = inhibitors of Giardia lamblia fructose-1,6-bisphosphate aldolase; hit rate 0.71% among 290,000; Potency, µM (highest dose often 59.6 µM), hits mostly inhibitors; purified Giardia FBPA; note: nearly all actives have a fitted effect of over 55% in size
Target sequence (A8B2U2 whole entry, looked up): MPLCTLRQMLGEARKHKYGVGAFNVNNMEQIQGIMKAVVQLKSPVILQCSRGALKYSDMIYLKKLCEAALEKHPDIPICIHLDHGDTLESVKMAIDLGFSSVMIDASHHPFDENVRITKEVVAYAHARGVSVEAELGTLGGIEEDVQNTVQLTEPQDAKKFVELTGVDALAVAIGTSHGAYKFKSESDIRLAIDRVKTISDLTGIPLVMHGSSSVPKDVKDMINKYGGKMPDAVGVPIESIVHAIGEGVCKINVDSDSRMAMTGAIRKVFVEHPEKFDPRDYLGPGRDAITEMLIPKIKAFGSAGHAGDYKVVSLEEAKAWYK
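Giardia FBPA (40 nM reagent) was preincubated 10 min at RT with compound (up to 57.5 uM final), then substrate plus GAPDH/TPI/NAD/arsenate coupling system with diaphorase/resazurin was added; resorufin fluorescence (525/598 nm) was read after 20 min.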
Sm TGR block = inhibitors of Schistosoma mansoni thioredoxin glutathione reductase; hit rate 3% among 360,000; Q962Y6; Potency, µM (titrated, usually from 114 µM), hits mostly inhibitors; purified TGR, DTNB reduction, TNB absorbance 405 nm; AID 485364; note: nearly all actives have a fitted effect of over 60% in size
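First, TGR (20 nM dispensed) and NADPH were mixed with compound. Second, a 15 min room-temperature incubation followed. Third, further NADPH and then DTNB were added to start the reaction. Finally, TNB absorbance was monitored kinetically.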
Shiga toxin inh = Shiga toxin inhibition; Vero cells, Shiga toxin protein synthesis inhibition reporter; inhibition, % at 38.7 µM; hit rate 9.2% among 290,000; AID 2315; in the data active = inhibition mostly above about 28%, no sharp cut-off; inactive = mostly below about 43%
TbPYK inhibitor = inhibitors of Trypanosoma brucei pyruvate kinase; Potency, µM (series often up to 76.8 µM), most hits filed as inhibitors; TbPYK enzyme, Kinase-Glo Plus ATP luminescence, 45 min; AID 624173; Q57TT1; hit rate 0.12% among 410,000; note: nearly all actives have a fitted effect of over 50% in size
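TbPYK + substrate in 50 mM TEA pH 7.2, 100 mM KCl, 10 mM MgCl2, 0.05% BSA, 0.01% Tween-20; cpd pinned; ADP 130 uM final; 45 min RT; Kinase-Glo Plus 10 min; luminescence endpoint.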
A number is an active result; n = inactive; u = inconclusive; x = not tested or not shown; + = active, no number; [ ] = dose if it differs, or a comment. Unless noted, calls come from the whole dose curve; as a rule, active = well fitted curve in the direction sought with a large enough effect; inconclusive = small, poorly fitted or top-dose-only effect, or another doubt; inactive = no such curve, though single readings can be large; an effect the other way counts as inactive or inconclusive.

SMILES | Cycloheximide cs | LmPK inhibitor | FBPA Giardia inh | Sm TGR block | Shiga toxin inh | TbPYK inhibitor
COc1ccc(N2C(=O)NC(=O)/C(=C/c3cccc(OC(=O)c4cccs4)c3)C2=O)cc1Cl | n | n | n | 14µM | n | n
CCCn1c(=O)c(C(=O)Nc2ccccc2N)c(O)c2ccccc21 | x | x | x | x | x | n
CCN(CC)C(=O)CSc1nnc2sc3ccccc3n12 | n | n | n | n | n | u
CCCCN1CCc2c([nH]c3ccccc23)C1=O | 35.2 | n | n | n | 94.6 | n
Cc1cccc(NC(=O)N2CCN(Cc3ccccc3)CC2)c1 | 21.1 | n | n | n | + | n
COC(=O)N/N=C/c1cc(C)n(-c2ccccc2)c1C | 23.9 | n | n | n | + | n
O=C1CCC=C1C(O)c1ccc2c(c1)OCO2 (stereo not given) | x | x | n | x | x | x
COc1cccc(Cn2c(=O)n(-c3cccc(Cl)c3C)c(=O)c3c4c(sc32)CN(C(C)=O)CC4)c1 | x | x | x | n | x | n
O=C(COC(=O)C1CCN(S(=O)(=O)c2cc([N+](=O)[O-])ccc2Cl)CC1)Nc1ncc(Cl)cc1Cl | n | n | x | 39.8µM | n | n
C/C(=N\Nc1nc(Cl)c(Cl)cc1Cl)c1ccc(S(=O)(=O)NCc2ccco2)cc1 | 69 | n | n | n | 122 | n
CCOC(=O)c1c(NC(=O)Nc2ccc(Cl)cc2)sc(C)c1C | n | n | n | n | n | n
Cc1ccc(Nc2nc(-c3sc(NC(=O)c4ccco4)nc3C)cs2)cc1 | 19.6 | n | n | u | n | n
CN(c1ccccc1)c1nc(N)c(C#N)c(CC#N)c1C#N | n | n | n | n | n | n
Cc1ccc(-c2noc(CNC(=O)COc3cc(C)c(Br)c(C)c3)n2)cc1 | x | x | x | n | x | n
CCOc1ccc2nc(N3C(=O)/C(=C/c4ccc(Cl)cc4)NC3=S)sc2c1 | 13 | n | n | n | n | n
O=C(c1ccco1)c1cn(Cc2ccc(Cl)cc2)c2ccccc12 | 23 | n | n | n | n | n
COc1ccc2nc(NC(=O)c3c(C)noc3C)sc2c1 | x | x | x | n | x | n
Cc1ccc2[nH]c(=O)c(C(c3nnnn3CC3CCCO3)N3CCc4ccccc4C3)cc2c1 (stereo not given) | n | n | u | 25µM | n | n
CN(C(=O)c1ccccc1Cl)C1CCCCC1 | 13 | n | n | n | n | n
Cn1nnnc1SCCCNCc1cccc(OCc2ccccc2)c1 | x | x | x | n | x | n
Cc1ccc(C)n1-c1ccc(C(=O)/C=C/N(C)C)cc1 | n | n | n | 32µM | n | n
Cc1cc(NC(=O)Nc2ccc(OCc3ccccc3)cc2)n(C)n1 | n | n | n | n | n | n
CC(C)=NOC(=O)c1ccc(-c2ccccc2)cc1 | n | n | n | n | n | n
Cc1ccc(NC(=O)CN2C(=O)c3cccnc3Sc3ccccc32)cc1C | x | x | x | n | x | n
O=S(=O)(c1cccc(NC(=S)Nc2ccc(Br)cc2Cl)c1)N1CCOCC1 | n | n | n | 14.1µM | n | n
SMILES | Cycloheximide cs | LmPK inhibitor | FBPA Giardia inh | Sm TGR block | Shiga toxin inh | TbPYK inhibitor
COC(=O)c1ccc([C@H]2C=C(C(=O)O)O[C@@H](OCc3ccc(CO)cc3)C2)cc1 | n | n | n | 10µM | n | n
CNC(=O)c1nnsc1S(=O)(=O)c1ccc(Cl)cc1 | n | n | n | 0.282µM | n | n
O=C(NC(=S)Nc1ccc(S(=O)(=O)Nc2nccs2)cc1)c1ccccc1F | n | n | n | n | n | n
CCN(CC)Cc1c(C(=O)N/N=C/c2cccs2)nnn1-c1nonc1N | n | n | n | n | n | n
CCOC(=O)c1ccccc1NC(=O)c1cnc(N2CCOCC2)c2ccccc12 | x | x | x | n | x | n
COc1ccc(C(=O)NCC(c2ccc(N(C)C)cc2)N2CCc3ccccc32)cc1OC (stereo not given) | x | x | x | n | x | n
COC(=O)c1cc2sccc2n1Cc1c(C)cc(C)cc1C | x | x | x | n | x | n
Cc1ccccc1CCN1CCCC(CN(C)C(=O)C(=O)c2ccco2)C1 (stereo not given) | 18 | n | n | n | n | n
Cc1ccccc1Nc1nnc(-c2ccc(C)c(S(=O)(=O)N3CCCCC3)c2)c2ccccc12 | x | x | x | n | x | n
